Assay results published in PubChem BioAssay (NCATS).
Results filed as inconclusive are left out. Active and inactive are the calls of the source. Calls follow the shape of the dose curve; as a rule, active = well fitted curve in the direction sought with a large enough effect; inconclusive = small, poorly fitted or top-dose-only effect, or another doubt; inactive = no such curve, though single readings can be large; an effect the other way counts as inactive or inconclusive.

Assays:
[1] = Cell Viability - LYMP2-023 (AID 975);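 also: cellular ATP measured by luciferase luminescence as viability proxy; plate controls were DMSO only for no effect and 92 µM tetraoctylammonium bromide control for full effect; nearly all actives have a fitted effect of over 55% in size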
Method in brief: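 Intracellular ATP, read by CellTiter-Glo luminescence, reports viability after 24 hr compound exposure at 37 C. 2500 lymphoblastoid cells/well (LYMP2-023) seeded 5 hr beforehand; Hill fits give AC50; positive control tetraoctylammonium bromide.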

[2] = Cell Viability - LYMP2-025 (AID 976);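 also: plate controls were DMSO only for no effect and tetraoctylammonium bromide control for full effect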
Method in brief: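 Cytotoxicity read as loss of intracellular ATP (luciferase luminescence) after 24 h compound treatment at 37 C. Uses LYMP2-025 lymphoblastoid cells in 1536-well format; Hill-equation modelling gives AC50; tetraoctylammonium bromide as positive control.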

[3] = Cell Viability - LYMP2-002 (AID 977);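 also: plate controls were DMSO only for no effect and 92 µM tetraoctylammonium bromide for full effect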
Method in brief: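 Human lymphoblastoid cells (2500/well) in complete medium were preincubated 5 hr at 37 C, then exposed to compounds for 24 hr at 37 C. Intracellular ATP was read by CellTiter-Glo luminescence; AC50 came from Hill-equation concentration-response fits.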

[4] = Cell Viability - LYMP2-006 (AID 978); also: % is scaled to controls: 0 for no effect and ±100 for the full control effect; nearly all actives have a fitted effect of over 60% in size
Method in brief: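 Potency values are Hill-fit AC50s for decreases in intracellular ATP (CellTiter-Glo luminescence). LYMP2-006 lymphoblastoid cells, 2500 per well, were exposed to compound in complete culture medium for 24 hr at 37 C.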

[5] = Cell Viability - LYMP2-007 (AID 979);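 also: cells exposed to compound for 24 h before reading; 0% = DMSO only and the negative end = 92 µM tetraoctylammonium bromide; nearly all actives have a fitted effect of over 60% in size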
Method in brief: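 AC50 values come from Hill-equation fits of luminescent intracellular ATP (CellTiter-Glo, 30 min, room temperature) following 24 h compound exposure at 37 C. Cells: LYMP2-007 lymphoblastoid line, 2500 per well, in complete culture medium.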

[6] = Cell Viability - LYMP2-008 (AID 980); also: % is scaled to controls: 0 for no effect and ±100 for the full control effect; nearly all actives have a fitted effect of over 60% in size
Method in brief: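 Cytotoxicity determined from ATP-dependent luciferase luminescence (CellTiter-Glo) following 24 h compound exposure of human lymphoblastoid LYMP2-008 cells at 37 C. Concentration-response data fitted to the Hill equation to give AC50.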

[7] = Cell Viability - LYMP2-010 (AID 981); also: % is scaled to controls: 0 for no effect and ±100 for the full control effect; nearly all actives have a fitted effect of over 55% in size
Method in brief: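 CellTiter-Glo ATP luminescence measured cytotoxicity after 24 h compound exposure at 37 C. LYMP2-010 cells were seeded at 2500/well, with tetraoctylammonium bromide as control; concentration-response curves gave AC50 values by the Hill equation.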

[8] = Cell Viability - LYMP2-012 (AID 982);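 also: cellular ATP by luciferase luminescence where a drop means cytotoxicity; cells exposed to compound for one day before reading; 0% = DMSO only and full loss = 92 µM tetraoctylammonium bromide; nearly all actives have a fitted effect of over 55% in size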
[9] = Cell Viability - LYMP2-014 (AID 983);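 also: plate controls were DMSO only for no effect and 92 µM tetraoctylammonium bromide for full effect; nearly all actives have a fitted effect of over 50% in size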
Method in brief: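 Intracellular ATP loss, read by luciferase luminescence, measures acute cytotoxicity after 24 h compound exposure of lymphoblastoid LYMP2-014 cells (2500/well, 37 C). Concentration-response data fitted to the Hill equation for AC50.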

[10] = Cell Viability - LYMP2-016 (AID 984); also: % is scaled to controls: 0 for no effect and ±100 for the full control effect; nearly all actives have a fitted effect of over 55% in size
Method in brief: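 Cytotoxicity was scored by luminescent ATP content (CellTiter-Glo) after 24 h compound exposure at 37 C of a human lymphoblastoid line at 2500 cells/well. Concentration-response data were fitted to the Hill equation for AC50.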

[11] = Cell Viability - LYMP2-018 (AID 985);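 also: plate controls were DMSO only for no effect and tetraoctylammonium bromide at 92 µM for full effect; nearly all actives have a fitted effect of over 50% in size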
Method in brief: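 Viability read as CellTiter-Glo luminescence (cellular ATP) after 24 hr compound exposure at 37 C of 2500 LYMP2-018 lymphoblastoid cells/well, pre-plated 5 hr. Hill-equation modelling gave AC50.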

[12] = Cell Viability - LYMP2-020 (AID 986)
Method in brief: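 Cytotoxicity in qHTS format: luminescent ATP readout from CellTiter-Glo after 24 h compound exposure at 37 C in complete medium. LYMP2-020 lymphoblastoid cells were seeded at 2500/well; concentration-response data fitted to the Hill equation for AC50.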

[13] = Cell Viability - LYMP2-022 (AID 987)
Method in brief: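 Cytotoxicity read as decreased cellular ATP (CellTiter-Glo luminescence, 30 min room temperature) after 24 hours compound exposure of 2500 lymphoblastoid LYMP2-022 cells/well at 37 C. Concentration-response data fitted with standard Hill equation for AC50.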

[14] = Cell Viability - LYMP2-024 (AID 988);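 also: plate controls were DMSO only for no effect and 92 µM tetraoctylammonium bromide for full effect; nearly all actives have a fitted effect of over 60% in size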
Method in brief: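 Cytotoxicity was taken as a decrease in ATP (CellTiter-Glo luminescence) after 24 hr compound exposure at 37 C of LYMP2-024 lymphoblastoid cells, 2500 cells/well. Concentration-response data were fitted to the Hill equation to give AC50.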

[15] = Cell Viability - LYMP2-026 (AID 989); also: % is scaled to controls: 0 for no effect and ±100 for the full control effect; nearly all actives have a fitted effect of over 50% in size
Method in brief: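 Cytotoxicity read as ATP-dependent luminescence (CellTiter-Glo, 30 min room temperature) after 24 h compound treatment at 37 C. LYMP2-026 lymphoblastoid line seeded at 2500 cells/well; AC50 derived by standard Hill equation.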

[16] = Cell Viability - LYMP1-002 - Assay at 24 hr (AID 993); also: % is scaled to controls: 0 for no effect and ±100 for the full control effect
Method in brief: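 qHTS cytotoxicity at 24 h: CellTiter-Glo ATP luminescence in lymphoblastoid line LYMP1-002 incubated with compound at 37 °C. Concentration-response modeled with the Hill equation for AC50; tetraoctylammonium bromide served as positive control.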

[17] = Cell Viability - LYMP1-002 - Assay at 40 hr (AID 994)
Method in brief: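 Cytotoxicity was read as loss of cellular ATP (CellTiter-Glo luminescence) after 40 hr compound exposure at 37 C of 2500 LYMP1-002 lymphoblastoid cells per well. Concentration-response data were fitted with the standard Hill equation to give AC50.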

[18] = molecular target: Rap guanine nucleotide exchange factor 3 (Homo sapiens) (UniProt O95398); assay: Counterscreen qHTS for agonist of cAMP-regulated guanine nucleotide exchange factor 3 (EPAC1) (AID 1645889); also: % of control where 0% means no effect; nearly all actives have a fitted effect of over 40% in size
Method in brief: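 Rap1B-BODIPY-GDP 250 nM + GDP 50 uM; cpds 7-pt, final 9.74 nM–152 uM (activator mode) or from 7.32 nM upwards (inhibitor mode); RT; FI 480/540 nm at 5 and 30 min, then ± cAMP, reread.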

[19] = molecular target: ATP-dependent 6-phosphofructokinase (Trypanosoma brucei brucei) (UniProt O15648); assay: qHTS Assay to Find Inhibitors of T. brucei phosphofructokinase: hit validation (AID 492961);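 also: luminescence reports ADP formed as PFK phosphorylates fructose-6-phosphate with ATP; % is scaled to controls: 0 for no effect and ±100 for the full control effect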
Sequence of ATP-dependent 6-phosphofructokinase (Trypanosoma brucei brucei) (O15648 whole entry, looked up): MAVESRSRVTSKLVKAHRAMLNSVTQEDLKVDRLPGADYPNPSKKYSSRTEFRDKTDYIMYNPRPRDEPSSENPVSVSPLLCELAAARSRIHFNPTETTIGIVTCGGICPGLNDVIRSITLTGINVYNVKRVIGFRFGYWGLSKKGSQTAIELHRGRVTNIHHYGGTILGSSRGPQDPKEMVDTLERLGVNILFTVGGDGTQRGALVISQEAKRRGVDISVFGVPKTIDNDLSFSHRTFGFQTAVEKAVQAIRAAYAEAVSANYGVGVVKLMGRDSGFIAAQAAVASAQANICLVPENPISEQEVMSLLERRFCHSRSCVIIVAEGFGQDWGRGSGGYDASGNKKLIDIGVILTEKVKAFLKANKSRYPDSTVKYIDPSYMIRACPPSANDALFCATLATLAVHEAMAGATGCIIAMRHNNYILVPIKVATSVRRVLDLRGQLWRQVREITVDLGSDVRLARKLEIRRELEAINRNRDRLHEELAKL
Method in brief: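 In this biochemical qHTS validation, titrated compounds were tested against 1.25 nM PFK with 0.1 mM ATP and 0.5 mM F6P. Percent activity came from controls lacking or containing enzyme.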

CP203 = assay: qHTS profiling for inhibitors of Plasmodium falciparum proliferation (AID 504749); conditions: P. falciparum in erythrocytes, SYBR Green DNA, 72 h; series mostly up to 28.7 µM
Method in brief: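 SYBR Green fluorescence of parasite DNA, read after lysis and overnight dark incubation, measured growth over 72 h in erythrocyte culture at 0.3% parasitemia and 2.5% hematocrit. Data normalised to DMSO and 0.29 uM artemisinin, with plate-drift correction.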

CC(C)(c1cc(Br)c(O)c(Br)c1)c1cc(Br)c(O)c(Br)c1
inactive: outcome [1] | outcome [2] | outcome [3] | outcome [4] | outcome [5] | outcome [6] | outcome [7] | outcome [8] | outcome [9] | outcome [10] | outcome [11] | outcome [12] | outcome [13] | outcome [14] | outcome [15] | outcome [16] | outcome [17]

Cc1ccc(P(=O)(CSC(=N)N)c2ccc(C)cc2)cc1
inactive: activation [18] -0.0561% [at 30.8 µM]

Oc1ccc(/C=C\c2cc(O)cc(O)c2)cc1
inactive: outcome [19] | Potency (CP203)
